Several values for one entry are separate records, joined by “and”; a condition that tells them apart may be missing. Equal values may be shown once. Records with an inconclusive call do not appear. Activity calls are given as the source filed them. Calls follow the shape of the dose curve; as a rule, active = well fitted cell-killing curve with a large enough effect; inconclusive = small, poorly fitted or top-dose-only effect, or effect the other way; inactive = no such curve, though single readings can be large or run the other way.
Experiment: Cell Viability qHTS for small molecule stabilizers of the endoplasmic reticulum resident proteome (AID 1508629);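 also: compound exposure about 46 h in total before the viability read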
Details: cell viability counter-screen, 100 nM thapsigargin for final 4 h
Text: Assay Provider: Brandon K. Harvey Ph.D.
National Institute on Drug Abuse, National Institutes of Health, Baltimore, MD
Endoplasmic reticulum (ER) dysregulation is associated with human pathologies including neurodegenerative, cardiovascular, muscular, and diabetic conditions. Maintenance of ER calcium is critical for functions of the ER and its depletion can lead to loss of ER resident proteins, in a process termed exodosis. Therapeutic compounds capable of attenuating the redistribution of ER proteins under pathological conditions may slow or stop disease progression. To identify such compounds, we performed a quantitative high-throughput screen (qHTS) using the SERCaMP assay, which monitors secretion of ER resident proteins triggered by calcium depletion.
SERCaMP was initially developed as a reporter of ER calcium homeostasis using a Gaussia luciferase with a modified signal peptide and carboxy-terminus (GLuc-SERCaMP), modifications that confer secretion of the reporter in response to ER calcium depletion (Henderson et al., 2014). The assay was used to screen 9,501 compounds, including a collection of drugs approved by the FDA (US), EMA (EU), NHI (Japan), and HC (Canada) regulatory agencies (Huang et al., 2011). Since the SERCaMP reporter reflects the exodosis phenomenon (Trychta et al., 2018a), compounds identified in the screen have the potential to prevent exodosis by different mechanisms such as stabilizing ER calcium or augmenting ERS retrieval.
1. Henderson, M.J., Wires, E.S., Trychta, K.A., Richie, C.T., and Harvey, B.K. (2014). SERCaMP: a carboxy-terminal protein modification that enables monitoring of ER calcium homeostasis. Mol Biol Cell 25, 2828-2839.
2. Huang, R., Southall, N., Wang, Y., Yasgar, A., Shinn, P., Jadhav, A., Nguyen, D.T., and Austin, C.P. (2011). The NCGC pharmaceutical collection: a comprehensive resource of clinically approved drugs enabling repurposing and chemical genomics. Sci Transl Med 3, 80ps16.
3. Trychta, K.A., Back, S., Henderson, M.J., and Harvey, B.K. (2018a). KDEL Receptors Are Differentially Regulated to Maintain the ER Proteome under Calcium Deficiency. Cell Rep 25, 1829-1840 e1826.
SEQUENCE No. (1, 2, 3, etc.); […] (e.g., Cells, Incubation, Reagent, etc.); VALUE and DESCRIPTION.
1; Reagent; 5 uL; 1000 SH-SY5Y cells per wells
3; Compound; 23 nL; Control inhibitor / compound library
5; Reagent; 100 nM; Thapsigargin
7; Reagent; 5 uL; CellTiter-Glo (Promega)
8; Time; 10 min; room temperature
9; Detection; Luminescence; ViewLux imaging system
NOTES (numbers refer to sequence above)
1; SH-SY5Y human neuroblastoma cells stably expressing GLuc-SERCaMP (SH-SY5Y-GLuc-ASARTDL) cells were seeded in 1,536 well white tissue culture treated plates (Corning, Cat# 7464) in DMEM-high glucose-sodium pyruvate (ThermoFisher Scientific, Cat #10569) supplemented with 10% bovine growth serum (Hyclone), 10 U/ml penicillin (Gibco), 10 ug/ml streptomycin (Gibco), and 20 mM HEPES.
2; Assay plates were incubated for 5 hr at 37C in a humidified incubator containing 5% CO2.
3; qHTS libraries (23 nl, final concentrations of 1.53 uM, 7.67 uM, 38.3 uM) or controls (neutral control: DMSO, positive control: dantrolene) were added using a Kalypsis pin-tool Robotic System equipped with 1536 pinheads.
4; Cells were then incubated for 42 hours at 37C, 5% CO2.
5; Thapsigargin was added at 100 nM to deplete ER calcium stores.
6; Cells were incubated for 4 hr (37C, 5% CO2).
7; Cell viability was measured using the CellTiter-Glo Luminescent Cell Viability Assay (Promega). Briefly, an equal volume of reagent was added to each well. Plates were rotated for 2 min.
8; Assay plates were incubated for 10 min at room temperature.
9; Luminescence was measured using a ViewLux CCD imaging system (Perkin Elmer) equipped with clear filters.
% is scaled to controls: 0 for no effect and ±100 for the full control effect; potency is read from the fitted curve at half-maximal effect.

Row | Structure (SMILES) | max response | Potency
1 | c1ccc(-c2cccc(N3CC4(CCNCC4)C3)c2)cc1 | -13.3% (inactive) | –
2 | Cc1ccc(-n2c(C)cc(/C=N/NC(=O)c3ccncc3)c2C)cc1C | 2.93% (inactive) | –
3 | COc1ccc(Oc2ncc3nc(CCc4ccccc4)c(=O)n(C[C@H]4CCCO4)c3n2)cc1 | 6.27% (inactive) | –
4 | C=C1CCC[C@]2(C)C[C@H]3OC(=O)[C@H](CNCCc4ccccc4OC)C3CC12 (stereo not given in full) | -12.1% (inactive) | –
5 | c1cncc(-c2nc(N3CCNCC3)c3ccccc3n2)c1 | 15.1% (inactive) | –
6 | O=C(Nc1cccc(F)c1)N1CCC2(CC1)CCN(S(=O)(=O)c1ccccc1)CC2 | 3.59% (inactive) | –
7 | OC[C@H]1NC[C@@H](O)[C@@H](O)[C@@H]1O | 8.42% (inactive) | –
8 | COCCn1c(=O)c(-c2cn(C)c3ccccc23)nc2cnc(N3CCNCC3)nc21 | -7.1% (inactive) | –
9 | O=C(Nc1cccc(F)c1)N1CCCC2(CCNCC2)C1 | 8.67% (inactive) | –
10 | CCCCCCCCCCCCc1ccccc1O | 11.8% (inactive) | –
11 | COc1cccc(CN2CCN(C(=O)c3ccc(-c4ccccc4)cc3)CC2)c1OC | 10.7% (inactive) | –
12 | O=c1c(CCc2ccccc2)nc2cnc(N3CCNCC3)nc2n1Cc1ccc(F)cc1 | -14.8% (inactive) | –
13 | Cc1cccc(CNc2cc(-c3ccccc3CN(C)C)ncn2)c1 | -21.4% (inactive) | –
14 | O=C(c1cc(C(F)(F)F)cc(C(F)(F)F)c1)N1CCC2(CC1)CCN(c1ccccn1)CC2 | 25.1% (inactive) | –
15 | CN1CCN(c2nc(-c3ccc(N(C)C)cc3)nc3ccccc23)CC1 | 17.5% (inactive) | –
16 | CN1CCN(c2nc(-c3ccccc3C(F)(F)F)nc3ccccc23)CC1 | 16.6% (inactive) | –
17 | COc1ccc(Oc2ncc3nc(-c4cccs4)c(=O)n(CCC#N)c3n2)cc1 | 18.3% (inactive) | –
18 | CN1CCN(c2ncncc2-c2ccccc2C(F)(F)F)CC1 | 18.7% (inactive) | –
19 | CC(C)(c1cc(Br)c(O)c(Br)c1)c1cc(Br)c(O)c(Br)c1 | 18.1% (inactive) and 32.8% (inactive) and -0.114% (inactive) | –
20 | CN(C)c1ncc2nc(CCc3ccccc3)c(=O)n(C[C@H]3CCCO3)c2n1 | 23.4% (inactive) | –

Row | Structure (SMILES) | max response | Potency
21 | O=c1c(-c2ccc(F)cc2)nc2cnc(N3CCNCC3)nc2n1-c1ccccc1 | -15.9% (inactive) | –
22 | O=C(O)/C=C/C(=O)Nc1ccc(OC(F)(F)Cl)cc1 | 5.17% (inactive) | –
23 | Cc1nc2cnc(N3CCN(C)CC3)nc2n(Cc2cccs2)c1=O | -5.25% (inactive) | –
24 | COc1ccc(NC(=O)N2CCC3(CC2)CCN(S(=O)(=O)c2ccccc2)CC3)cc1 | -18.8% (inactive) | –
25 | CCC(C)C(N)C(=O)NC(CC(N)=O)C(=O)NC(CC(C)C)C(=O)NC(CCCCN)C(=O)NC(C)C(=O)NC(CC(C)C)C(=O)NC(C)C(=O)NC(C)C(=O)NC(CC(C)C)C(=O)NC(C)C(=O)NC(CCCCN)C(=O)NC(CCCCN)C(=O)NC(C(=O)NC(CC(C)C)C(N)=O)C(C)CC (stereo not given) | 16.1% (inactive) | –
26 | COc1ccc(Oc2ncc3nc(-c4ccccc4)c(=O)n(C4CC4)c3n2)cc1 | 12.6% (inactive) | –
27 | CCNc1ncc2nc(CCc3ccccc3)c(=O)n(CCOC)c2n1 | 18.6% (inactive) | –
28 | N#CCCn1c(=O)c(CCc2ccccc2)nc2cnc(Oc3cccc(Cl)c3)nc21 | 7.03% (inactive) | –
29 | OC[C@H]1NC[C@H](O)[C@@H](O)[C@@H]1O | 6.89% (inactive) | –
30 | COc1ccc(-n2c(=O)c(-c3ccccc3)nc3cnc(N4CCN(C)CC4)nc32)cc1 | 12.9% (inactive) | –
31 | Fc1ccc(Nc2ccnc(-c3ccccc3C(F)(F)F)n2)cc1 | -1.83% (inactive) | –
32 | Cn1c(=O)c(CCc2ccccc2)nc2cnc(OCc3ccccc3)nc21 | -14.7% (inactive) | –
33 | Cc1ccc(C(=O)N/C(=C\c2cccs2)c2nc3ccccc3[nH]2)cc1 | 8.84% (inactive) | –
34 | COc1ccc(-n2c(=O)c(-c3ccccc3)nc3cnc(N4CCNCC4)nc32)cc1 | 0.755% (inactive) | –
35 | COCCn1c(=O)c(-c2ccccc2)nc2cnc(Oc3ccc(OC)cc3)nc21 | 4.93% (inactive) | –
36 | O=c1c(CCc2ccccc2)nc2cnc(N3CCNCC3)nc2n1CCc1ccccc1 | -5.58% (inactive) | –
37 | COc1ccc(CNc2ncnc3ccc(-c4ccccc4CN(C)C)cc23)c(OC)c1 | 6.24% (inactive) | –
38 | CC(=O)N[C@H]1C(O[C@@H]2O[C@H](C[C@@H](O)[C@H]3O[C@@H](N4CCC(=O)NC4=O)[C@H](O)[C@@H]3O)[C@H](O)[C@H](O)[C@H]2NC(=O)/C=C/CCCCCCCCCCC(C)C)OC(CO)[C@@H](O)[C@@H]1O (stereo not given in full) | – | 0.398 µM (active)
39 | O=c1c(-c2cccs2)nc2cnc(N3CCNCC3)nc2n1-c1ccccc1 | 6.37% (inactive) | –
40 | CC(C)=CCc1c2c(c3occ(-c4ccc(O)c(O)c4)c(=O)c3c1O)C=CC(C)(C)O2 | – | 7.94 µM (active)
